The supplement of paper PMC11732987, “Enantioselective OTUD7B fragment discovery through chemoproteomics screening and high-throughput optimisation” (Communications Chemistry, 2025)

Assays:
Assay in all cases: log2 ratio of Biotin-Ahx-Ub-VS probe labelling (fragment/DMSO); higher = less target engagement (more negative = stronger competition), active = hit call of the paper (q ≤ 0.05, log2 ratio ≤ -1)
Details in all cases: compound concentration: 200 uM; treatment time: 3 h
USP34 = USP34 (UniProt Q70CQ2)
USP34, sequence (Q70CQ2 whole entry, the tested form may be a part): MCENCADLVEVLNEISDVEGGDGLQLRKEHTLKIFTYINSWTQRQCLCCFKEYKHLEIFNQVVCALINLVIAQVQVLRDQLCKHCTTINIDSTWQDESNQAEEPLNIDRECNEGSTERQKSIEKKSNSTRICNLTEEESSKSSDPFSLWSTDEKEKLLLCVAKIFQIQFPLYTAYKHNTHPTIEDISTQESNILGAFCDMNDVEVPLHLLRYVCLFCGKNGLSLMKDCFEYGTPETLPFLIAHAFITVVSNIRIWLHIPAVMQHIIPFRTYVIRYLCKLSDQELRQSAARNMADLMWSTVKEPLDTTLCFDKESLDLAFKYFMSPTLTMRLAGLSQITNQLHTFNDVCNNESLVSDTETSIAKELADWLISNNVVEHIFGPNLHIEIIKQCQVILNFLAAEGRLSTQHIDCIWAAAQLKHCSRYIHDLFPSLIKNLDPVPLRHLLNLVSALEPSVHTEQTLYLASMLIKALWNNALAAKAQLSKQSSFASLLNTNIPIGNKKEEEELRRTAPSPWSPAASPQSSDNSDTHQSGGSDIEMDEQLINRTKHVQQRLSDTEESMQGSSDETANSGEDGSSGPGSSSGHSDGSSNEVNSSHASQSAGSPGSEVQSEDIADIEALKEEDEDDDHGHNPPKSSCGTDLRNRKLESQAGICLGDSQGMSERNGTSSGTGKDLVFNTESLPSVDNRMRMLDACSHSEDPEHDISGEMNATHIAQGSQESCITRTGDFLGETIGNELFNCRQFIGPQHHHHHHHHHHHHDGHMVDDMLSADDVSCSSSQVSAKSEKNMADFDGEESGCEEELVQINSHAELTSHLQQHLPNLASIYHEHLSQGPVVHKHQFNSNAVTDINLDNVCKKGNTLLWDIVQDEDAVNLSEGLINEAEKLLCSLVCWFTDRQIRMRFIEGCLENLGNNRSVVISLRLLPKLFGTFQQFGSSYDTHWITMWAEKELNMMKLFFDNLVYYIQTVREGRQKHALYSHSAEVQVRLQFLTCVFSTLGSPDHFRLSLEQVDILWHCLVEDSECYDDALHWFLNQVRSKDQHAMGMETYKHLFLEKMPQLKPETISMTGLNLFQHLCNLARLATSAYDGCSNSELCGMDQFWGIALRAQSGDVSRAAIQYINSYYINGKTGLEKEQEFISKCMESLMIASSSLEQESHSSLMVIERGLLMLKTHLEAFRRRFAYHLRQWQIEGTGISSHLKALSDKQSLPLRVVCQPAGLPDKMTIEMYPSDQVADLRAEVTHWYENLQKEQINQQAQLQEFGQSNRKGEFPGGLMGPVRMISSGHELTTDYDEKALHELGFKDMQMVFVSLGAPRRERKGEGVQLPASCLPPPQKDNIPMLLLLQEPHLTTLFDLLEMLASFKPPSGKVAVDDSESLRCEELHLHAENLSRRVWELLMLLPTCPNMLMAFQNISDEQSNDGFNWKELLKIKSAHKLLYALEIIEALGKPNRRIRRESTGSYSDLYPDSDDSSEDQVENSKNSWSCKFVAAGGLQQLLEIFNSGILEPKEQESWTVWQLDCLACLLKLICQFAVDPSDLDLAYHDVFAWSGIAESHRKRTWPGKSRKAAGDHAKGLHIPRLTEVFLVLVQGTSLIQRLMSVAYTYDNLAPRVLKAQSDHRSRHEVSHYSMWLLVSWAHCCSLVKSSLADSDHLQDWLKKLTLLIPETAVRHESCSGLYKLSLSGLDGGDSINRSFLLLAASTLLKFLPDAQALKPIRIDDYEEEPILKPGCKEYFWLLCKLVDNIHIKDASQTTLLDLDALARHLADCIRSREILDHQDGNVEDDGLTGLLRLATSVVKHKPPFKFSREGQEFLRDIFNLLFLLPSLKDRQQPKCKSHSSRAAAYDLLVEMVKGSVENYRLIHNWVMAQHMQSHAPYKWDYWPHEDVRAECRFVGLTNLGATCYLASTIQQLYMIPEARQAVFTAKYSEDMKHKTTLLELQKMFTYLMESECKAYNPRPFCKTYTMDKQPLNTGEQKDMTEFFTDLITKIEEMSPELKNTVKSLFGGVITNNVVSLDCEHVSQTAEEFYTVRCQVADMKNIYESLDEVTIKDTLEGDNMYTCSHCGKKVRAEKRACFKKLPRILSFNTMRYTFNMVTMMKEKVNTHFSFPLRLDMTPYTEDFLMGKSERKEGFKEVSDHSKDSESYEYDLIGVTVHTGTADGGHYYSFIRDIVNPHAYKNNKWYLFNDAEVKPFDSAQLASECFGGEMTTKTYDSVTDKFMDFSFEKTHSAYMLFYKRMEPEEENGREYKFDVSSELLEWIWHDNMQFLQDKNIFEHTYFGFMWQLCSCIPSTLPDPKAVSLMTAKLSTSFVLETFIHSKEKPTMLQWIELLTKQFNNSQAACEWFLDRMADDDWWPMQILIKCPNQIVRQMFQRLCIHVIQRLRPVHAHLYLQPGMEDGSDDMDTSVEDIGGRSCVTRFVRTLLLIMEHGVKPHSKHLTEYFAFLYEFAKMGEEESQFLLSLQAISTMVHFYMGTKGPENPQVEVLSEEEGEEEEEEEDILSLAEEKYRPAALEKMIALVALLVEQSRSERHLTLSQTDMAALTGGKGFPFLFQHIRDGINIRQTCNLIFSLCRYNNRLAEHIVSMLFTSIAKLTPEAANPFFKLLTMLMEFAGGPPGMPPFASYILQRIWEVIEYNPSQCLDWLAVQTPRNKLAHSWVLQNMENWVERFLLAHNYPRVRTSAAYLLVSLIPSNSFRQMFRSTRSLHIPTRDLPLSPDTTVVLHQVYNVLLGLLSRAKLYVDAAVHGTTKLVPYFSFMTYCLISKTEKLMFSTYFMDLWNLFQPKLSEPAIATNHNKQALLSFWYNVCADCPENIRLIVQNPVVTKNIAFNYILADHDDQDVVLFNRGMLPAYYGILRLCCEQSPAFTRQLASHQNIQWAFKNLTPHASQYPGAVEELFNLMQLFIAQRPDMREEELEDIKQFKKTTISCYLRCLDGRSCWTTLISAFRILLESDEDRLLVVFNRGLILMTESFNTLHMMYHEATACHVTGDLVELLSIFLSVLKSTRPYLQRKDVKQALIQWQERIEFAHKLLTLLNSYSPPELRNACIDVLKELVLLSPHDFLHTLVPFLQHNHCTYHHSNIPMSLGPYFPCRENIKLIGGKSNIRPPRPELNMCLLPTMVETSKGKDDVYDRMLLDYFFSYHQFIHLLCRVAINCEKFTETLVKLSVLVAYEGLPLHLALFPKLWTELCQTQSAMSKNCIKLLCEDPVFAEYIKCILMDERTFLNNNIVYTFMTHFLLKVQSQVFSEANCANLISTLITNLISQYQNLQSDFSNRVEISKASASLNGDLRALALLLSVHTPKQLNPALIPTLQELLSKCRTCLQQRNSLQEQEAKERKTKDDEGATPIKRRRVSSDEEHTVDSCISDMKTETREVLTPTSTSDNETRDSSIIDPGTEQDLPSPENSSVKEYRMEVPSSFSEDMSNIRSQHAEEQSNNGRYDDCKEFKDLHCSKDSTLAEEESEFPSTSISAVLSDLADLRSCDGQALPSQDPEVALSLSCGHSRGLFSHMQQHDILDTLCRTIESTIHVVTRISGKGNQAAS
How it was run: (§1)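 Labelling with Biotin-Ahx-Ub-VS (0.5 µM final, 1 h) followed a 3 h triplicate treatment of HEK293T lysate (495 µg per sample, Tris/CHAPS/IGEPAL buffer with protease inhibitors) with fragment at 200 µM or vehicle. Labelled DUBs were NeutrAvidin-enriched, digested with LysC and trypsin, and run by diaPASEF LC-MS/MS. The values, average log2 fragment/vehicle ratios by unpaired t-test, come from global-median-normalised Spectronaut label-free quantities. Proteins with ≥2 unique peptides were used.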

USP36 = target: T1, USP36 (UniProt Q9P275)
T1 sequence (whole entry): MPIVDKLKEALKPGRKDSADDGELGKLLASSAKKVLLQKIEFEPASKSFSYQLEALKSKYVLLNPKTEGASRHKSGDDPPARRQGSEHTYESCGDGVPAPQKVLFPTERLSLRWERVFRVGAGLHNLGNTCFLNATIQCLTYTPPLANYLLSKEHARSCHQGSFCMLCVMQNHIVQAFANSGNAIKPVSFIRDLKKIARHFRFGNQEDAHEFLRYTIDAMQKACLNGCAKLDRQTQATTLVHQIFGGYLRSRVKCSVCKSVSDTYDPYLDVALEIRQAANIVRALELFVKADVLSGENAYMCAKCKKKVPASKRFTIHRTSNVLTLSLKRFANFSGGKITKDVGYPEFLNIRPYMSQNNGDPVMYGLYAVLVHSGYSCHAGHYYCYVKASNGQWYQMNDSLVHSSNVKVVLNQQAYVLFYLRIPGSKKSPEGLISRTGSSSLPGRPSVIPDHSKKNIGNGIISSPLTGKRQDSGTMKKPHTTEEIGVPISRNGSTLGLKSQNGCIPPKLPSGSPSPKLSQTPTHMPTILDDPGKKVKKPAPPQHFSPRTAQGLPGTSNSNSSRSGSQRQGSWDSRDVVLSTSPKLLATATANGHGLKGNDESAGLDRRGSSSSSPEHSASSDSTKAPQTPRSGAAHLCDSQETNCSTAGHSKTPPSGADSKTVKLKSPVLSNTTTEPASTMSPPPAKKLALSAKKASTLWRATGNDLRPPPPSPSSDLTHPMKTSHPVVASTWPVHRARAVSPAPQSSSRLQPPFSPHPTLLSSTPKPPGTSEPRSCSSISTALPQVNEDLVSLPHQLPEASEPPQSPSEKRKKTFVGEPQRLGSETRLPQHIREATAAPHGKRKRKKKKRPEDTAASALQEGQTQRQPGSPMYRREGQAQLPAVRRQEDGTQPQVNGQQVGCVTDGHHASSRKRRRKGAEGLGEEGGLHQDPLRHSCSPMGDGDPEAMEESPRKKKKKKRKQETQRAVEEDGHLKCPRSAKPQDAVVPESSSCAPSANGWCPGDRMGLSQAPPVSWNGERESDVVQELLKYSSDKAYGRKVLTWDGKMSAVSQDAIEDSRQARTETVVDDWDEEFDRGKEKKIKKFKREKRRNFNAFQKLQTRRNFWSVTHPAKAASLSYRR
How it was run: as §1

USP38 = target: T2, USP38 (UniProt Q8NB14)
T2 sequence (whole entry): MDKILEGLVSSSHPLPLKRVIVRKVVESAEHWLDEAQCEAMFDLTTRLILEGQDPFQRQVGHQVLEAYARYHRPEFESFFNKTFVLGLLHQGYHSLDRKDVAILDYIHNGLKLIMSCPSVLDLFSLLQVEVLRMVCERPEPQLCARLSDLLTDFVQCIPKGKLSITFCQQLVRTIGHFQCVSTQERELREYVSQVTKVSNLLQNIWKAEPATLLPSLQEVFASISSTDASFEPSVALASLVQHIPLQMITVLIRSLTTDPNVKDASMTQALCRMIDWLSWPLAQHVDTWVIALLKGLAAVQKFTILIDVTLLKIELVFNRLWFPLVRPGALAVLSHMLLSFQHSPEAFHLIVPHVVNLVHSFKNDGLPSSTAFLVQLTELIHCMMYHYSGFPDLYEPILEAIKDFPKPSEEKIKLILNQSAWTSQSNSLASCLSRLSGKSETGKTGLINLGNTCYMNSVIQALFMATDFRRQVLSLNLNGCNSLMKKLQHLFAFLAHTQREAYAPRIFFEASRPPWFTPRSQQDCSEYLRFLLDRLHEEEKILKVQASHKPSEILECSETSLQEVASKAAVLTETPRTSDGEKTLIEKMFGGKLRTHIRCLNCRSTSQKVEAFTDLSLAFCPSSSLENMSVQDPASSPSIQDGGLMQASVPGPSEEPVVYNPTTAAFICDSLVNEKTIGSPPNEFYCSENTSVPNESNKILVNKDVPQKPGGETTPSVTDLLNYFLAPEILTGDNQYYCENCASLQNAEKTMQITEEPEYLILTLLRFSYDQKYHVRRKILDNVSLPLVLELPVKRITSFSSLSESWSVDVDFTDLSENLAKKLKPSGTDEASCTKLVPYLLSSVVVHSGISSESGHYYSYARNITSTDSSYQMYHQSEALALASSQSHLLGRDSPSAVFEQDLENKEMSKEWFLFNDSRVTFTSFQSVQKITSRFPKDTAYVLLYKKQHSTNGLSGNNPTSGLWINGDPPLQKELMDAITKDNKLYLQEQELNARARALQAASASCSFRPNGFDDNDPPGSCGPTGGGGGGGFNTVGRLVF
How it was run: as §1

USP39 = target: T3, USP39 (UniProt Q53GS9)
T3 sequence (whole entry): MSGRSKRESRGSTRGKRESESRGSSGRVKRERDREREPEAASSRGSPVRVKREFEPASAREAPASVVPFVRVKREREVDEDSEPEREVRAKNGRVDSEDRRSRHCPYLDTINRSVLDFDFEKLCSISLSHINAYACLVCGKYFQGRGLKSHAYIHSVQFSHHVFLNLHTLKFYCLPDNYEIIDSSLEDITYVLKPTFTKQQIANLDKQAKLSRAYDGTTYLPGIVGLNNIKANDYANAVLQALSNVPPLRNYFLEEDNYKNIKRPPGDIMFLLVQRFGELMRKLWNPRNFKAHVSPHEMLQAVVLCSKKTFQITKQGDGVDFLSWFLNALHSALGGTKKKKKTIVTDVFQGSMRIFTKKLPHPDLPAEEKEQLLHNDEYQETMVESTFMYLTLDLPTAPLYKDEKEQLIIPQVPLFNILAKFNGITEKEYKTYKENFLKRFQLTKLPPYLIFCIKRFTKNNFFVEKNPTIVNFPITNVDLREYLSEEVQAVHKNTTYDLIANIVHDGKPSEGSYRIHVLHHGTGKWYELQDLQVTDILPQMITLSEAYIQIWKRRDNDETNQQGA
How it was run: as §1

USP4 = target: T4, USP4 (UniProt Q13107)
T4 sequence (whole entry): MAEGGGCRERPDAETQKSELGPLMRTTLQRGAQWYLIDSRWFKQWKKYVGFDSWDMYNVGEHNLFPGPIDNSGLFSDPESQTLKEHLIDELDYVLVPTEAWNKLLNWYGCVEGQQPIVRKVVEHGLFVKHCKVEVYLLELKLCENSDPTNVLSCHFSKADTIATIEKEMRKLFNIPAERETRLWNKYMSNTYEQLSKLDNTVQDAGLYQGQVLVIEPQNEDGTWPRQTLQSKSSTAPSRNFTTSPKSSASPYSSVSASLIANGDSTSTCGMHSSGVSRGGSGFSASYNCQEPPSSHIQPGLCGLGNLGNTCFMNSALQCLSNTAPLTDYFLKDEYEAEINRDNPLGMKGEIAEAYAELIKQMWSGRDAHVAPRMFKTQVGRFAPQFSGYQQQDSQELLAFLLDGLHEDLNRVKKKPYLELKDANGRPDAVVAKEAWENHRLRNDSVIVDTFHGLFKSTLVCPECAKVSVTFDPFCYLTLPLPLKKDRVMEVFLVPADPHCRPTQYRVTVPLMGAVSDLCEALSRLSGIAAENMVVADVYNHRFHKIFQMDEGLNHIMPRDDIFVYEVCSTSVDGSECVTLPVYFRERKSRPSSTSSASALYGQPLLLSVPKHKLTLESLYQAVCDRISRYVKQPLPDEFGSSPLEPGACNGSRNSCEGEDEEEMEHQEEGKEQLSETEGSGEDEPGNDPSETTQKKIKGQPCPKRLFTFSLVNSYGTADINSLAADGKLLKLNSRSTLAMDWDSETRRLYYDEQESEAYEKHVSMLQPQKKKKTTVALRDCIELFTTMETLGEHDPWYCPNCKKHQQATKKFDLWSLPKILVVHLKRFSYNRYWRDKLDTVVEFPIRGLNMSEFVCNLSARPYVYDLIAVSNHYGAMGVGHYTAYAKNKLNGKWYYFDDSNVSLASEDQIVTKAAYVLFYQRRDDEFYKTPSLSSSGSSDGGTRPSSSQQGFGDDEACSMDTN
How it was run: as §1

Measured: log2 ratio of Biotin-Ahx-Ub-VS probe labelling

COCC1C=CCCN1C(=O)CCl (stereo not given)
inactive: USP34 -0.0902 | USP36 -0.00282 | USP38 -0.157 | USP39 -0.196 | USP4 -0.211
